Laboratory results taken from PubChem BioAssay (EPA / NIEHS).
Several values for one entry are separate records, joined by “and”; a condition that tells them apart may be missing. Equal entries are not always repeated. Inconclusive results are not listed. Activity calls are given as the source filed them. How the source made its calls, unless noted: active means hit-call score of the fitted dose curve at least 0.9, where 1 is the maximum; inactive means score below 0.9.

Assays:
[1] = ATG_TAL_CIS: Attagene CIS-FACTORIAL HepG2 Assay for human TAL Basal Promoter (AID 2282966); details: HepG2 Attagene cis-factorial TAL promoter reporter; actives raise or lower the signal;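 further: background control endpoint measuring basal TAL promoter reporter mRNA not a specific factor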
How it was run: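 Basal-promoter background-control endpoint from a multiplexed HepG2 reporter panel. Cells were exposed 24 h, then reporter mRNA was read by RT-PCR/CE fluorescence and fitted in both directions relative to DMSO.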

[2] = ATG_TGFb_CIS: Attagene CIS-FACTORIAL HepG2 Assay for human Transforming Growth Factor (TGF) (AID 2282967); details: HepG2 Attagene CIS TGFb reporter, mRNA transcription; actives raise or lower the signal
How it was run: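 Liver HepG2 line, cis-factorial reporter panel, 24 h dosing. Quantitation: RT-PCR products labeled with 6-FAM, cut with HpaI, resolved by capillary electrophoresis; DMSO-referenced bidirectional analysis.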

[3] = ATG_VDRE_CIS: Attagene CIS-FACTORIAL HepG2 Assay for human Vitamin D Receptor Element (VDRE) (AID 2282968); details: HepG2 VDRE cis-reporter transcription, actives raise or lower the signal
How it was run: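 Compounds were applied for 24 h to HepG2 cells transfected with promoter-regulated reporter units. Total RNA was reverse-transcribed, and reporter amplicons were fluorescently labelled and sized by capillary electrophoresis.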

[4] = target: Nuclear receptor subfamily 1 group I member 3 (Homo sapiens) (UniProt Q14994); assay: ATG_CAR_TRANS: Attagene TRANS-FACTORIAL HepG2 Assay for human Constitutive Androstane Receptor (CAR) (AID 2282969; active means hit-call score of the fitted dose curve at least 0.9, where 1 is the maximum;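 further: activators raise reporter mRNA above DMSO so AC50 marks induction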); details: HepG2 Attagene TRANS-FACTORIAL CAR reporter
How it was run: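 Transiently transfected HepG2, multiplex TRANS reporters (CAR-Gal4 chimera driving GAL4-UAS reporter). 24 h dosing. Readout: reporter transcript by RT-PCR + capillary electrophoresis, fluorescence intensity; positive direction vs DMSO.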

[5] = target: Estrogen receptor (Homo sapiens) (UniProt P03372); assay: ATG_ERa_TRANS: Attagene TRANS-FACTORIAL HepG2 Assay for human Estrogen Receptor alpha (ERa) (AID 2282970; active means hit-call score of the fitted dose curve at least 0.9, where 1 is the maximum); details: HepG2 Attagene TRANS ERa GAL4 reporter, mRNA
How it was run: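 Gal4-fusion ERa transactivation, measured as reporter transcript level in transiently transfected HepG2 cells. Exposure 24 h; RT-PCR plus capillary electrophoresis with fluorescence detection.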

[6] = target: X-box-binding protein 1 (Homo sapiens) (UniProt P17861); assay: ATG_Xbp1_CIS: Attagene CIS-FACTORIAL HepG2 Assay for human X-box Binding Protein 1 (XBP1) (AID 2282972); details: HepG2 XBP1 cis-element reporter, Attagene multiplex; actives raise or lower the signal
How it was run: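 Human hepatoma HepG2, cis-element reporter system, 24 h treatment; mRNA quantified by RT-PCR/CE fluorescence; fit relative to DMSO.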

[7] = target: Steroid hormone receptor ERR1 (Homo sapiens) (UniProt P11474); assay: ATG_ERRa_TRANS: Attagene TRANS-FACTORIAL HepG2 Assay for human Estrogen-Related Receptor alpha (ERRa) (AID 2282971; active means hit-call score of the fitted dose curve at least 0.9, where 1 is the maximum); details: HepG2 Attagene TRANS reporter, ERRa transactivation
How it was run: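 HepG2 cells transiently transfected with GAL4-UAS reporter units and chimeric NR-Gal4 constructs; after 24 hour compound incubation, reporter mRNA quantified by RT-PCR, fluorescent labelling and capillary electrophoresis, gain of signal versus DMSO.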

[8] = ATG_M_19_TRANS: Attagene TRANS-FACTORIAL HepG2 Assay for M19 Transcription Factor (Internal Marker) (AID 2282974; active means hit-call score of the fitted dose curve at least 0.9, where 1 is the maximum); details: HepG2 Attagene TRANS-FACTORIAL M19 internal marker reporter
How it was run: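 Cells: human HepG2, transiently transfected with multiplexed reporter transcription units. Exposure: 24 h. Detection: RT-PCR of reporter mRNA with capillary electrophoresis. Analysis: gain-of-signal vs DMSO.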

[9] = target: Androgen receptor (Homo sapiens) (UniProt P10275); assay: ATG_AR_TRANS: Attagene TRANS-FACTORIAL HepG2 Assay for human Androgen Receptor (AR) (AID 2282973; active means hit-call score of the fitted dose curve at least 0.9, where 1 is the maximum); details: HepG2 Attagene TRANS-FACTORIAL AR reporter transcription
How it was run: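 HepG2 cells transiently transfected with AR-Gal4 chimera and GAL4-UAS reporter units; chemical exposure 24 h. Reporter mRNA quantified by RT-PCR with fluorescent labelling and capillary electrophoresis; gain-of-signal fitted against DMSO.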

Measured: AC50

Chain of Androgen receptor (Homo sapiens) (P10275 whole entry, looked up, the tested form may be a part): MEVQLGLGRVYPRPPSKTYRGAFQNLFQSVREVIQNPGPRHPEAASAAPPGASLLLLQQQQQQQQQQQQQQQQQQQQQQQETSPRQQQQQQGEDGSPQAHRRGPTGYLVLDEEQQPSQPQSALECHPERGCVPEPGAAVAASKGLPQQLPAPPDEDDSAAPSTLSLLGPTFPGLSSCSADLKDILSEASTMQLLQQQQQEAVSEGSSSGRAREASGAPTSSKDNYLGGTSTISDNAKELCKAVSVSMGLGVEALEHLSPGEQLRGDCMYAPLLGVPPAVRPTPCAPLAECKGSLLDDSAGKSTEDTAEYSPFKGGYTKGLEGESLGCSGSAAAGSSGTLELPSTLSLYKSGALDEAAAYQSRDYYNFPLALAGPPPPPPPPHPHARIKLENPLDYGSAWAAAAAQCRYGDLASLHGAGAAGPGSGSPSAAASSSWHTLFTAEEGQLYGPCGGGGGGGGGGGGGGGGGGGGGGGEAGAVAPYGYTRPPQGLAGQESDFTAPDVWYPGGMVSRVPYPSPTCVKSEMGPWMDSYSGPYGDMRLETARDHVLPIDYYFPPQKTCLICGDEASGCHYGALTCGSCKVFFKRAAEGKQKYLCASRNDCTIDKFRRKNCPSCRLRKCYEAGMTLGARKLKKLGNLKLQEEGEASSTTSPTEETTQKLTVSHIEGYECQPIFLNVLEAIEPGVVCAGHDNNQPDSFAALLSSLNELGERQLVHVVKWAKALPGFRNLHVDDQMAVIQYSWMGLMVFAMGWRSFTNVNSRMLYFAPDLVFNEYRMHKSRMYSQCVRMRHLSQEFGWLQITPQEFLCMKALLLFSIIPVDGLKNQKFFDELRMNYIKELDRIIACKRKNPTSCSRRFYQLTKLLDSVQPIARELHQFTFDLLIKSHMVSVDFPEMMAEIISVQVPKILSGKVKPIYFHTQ
Chain of X-box-binding protein 1 (Homo sapiens) (P17861 whole entry, looked up): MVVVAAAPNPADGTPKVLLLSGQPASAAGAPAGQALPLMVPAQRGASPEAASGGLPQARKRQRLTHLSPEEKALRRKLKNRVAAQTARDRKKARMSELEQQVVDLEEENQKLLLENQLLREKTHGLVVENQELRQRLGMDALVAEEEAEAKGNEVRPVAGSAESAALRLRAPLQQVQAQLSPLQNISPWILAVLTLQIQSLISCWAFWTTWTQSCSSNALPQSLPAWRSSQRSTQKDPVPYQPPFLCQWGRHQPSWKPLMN
Chain of Steroid hormone receptor ERR1 (Homo sapiens) (P11474 whole entry, looked up, the tested form may be a part): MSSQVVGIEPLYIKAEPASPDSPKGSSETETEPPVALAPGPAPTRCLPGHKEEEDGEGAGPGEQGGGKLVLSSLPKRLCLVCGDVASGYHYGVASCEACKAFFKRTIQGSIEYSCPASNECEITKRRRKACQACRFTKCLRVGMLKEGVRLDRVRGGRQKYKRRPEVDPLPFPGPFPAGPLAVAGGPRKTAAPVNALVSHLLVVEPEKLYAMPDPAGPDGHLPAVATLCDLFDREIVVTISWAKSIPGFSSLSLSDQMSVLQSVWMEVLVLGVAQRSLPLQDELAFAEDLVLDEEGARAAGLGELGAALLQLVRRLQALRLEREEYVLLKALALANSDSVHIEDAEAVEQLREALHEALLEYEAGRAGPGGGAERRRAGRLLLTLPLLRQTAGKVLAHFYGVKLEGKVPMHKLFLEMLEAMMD
Chain of Estrogen receptor (Homo sapiens) (P03372 whole entry, looked up, the tested form may be a part): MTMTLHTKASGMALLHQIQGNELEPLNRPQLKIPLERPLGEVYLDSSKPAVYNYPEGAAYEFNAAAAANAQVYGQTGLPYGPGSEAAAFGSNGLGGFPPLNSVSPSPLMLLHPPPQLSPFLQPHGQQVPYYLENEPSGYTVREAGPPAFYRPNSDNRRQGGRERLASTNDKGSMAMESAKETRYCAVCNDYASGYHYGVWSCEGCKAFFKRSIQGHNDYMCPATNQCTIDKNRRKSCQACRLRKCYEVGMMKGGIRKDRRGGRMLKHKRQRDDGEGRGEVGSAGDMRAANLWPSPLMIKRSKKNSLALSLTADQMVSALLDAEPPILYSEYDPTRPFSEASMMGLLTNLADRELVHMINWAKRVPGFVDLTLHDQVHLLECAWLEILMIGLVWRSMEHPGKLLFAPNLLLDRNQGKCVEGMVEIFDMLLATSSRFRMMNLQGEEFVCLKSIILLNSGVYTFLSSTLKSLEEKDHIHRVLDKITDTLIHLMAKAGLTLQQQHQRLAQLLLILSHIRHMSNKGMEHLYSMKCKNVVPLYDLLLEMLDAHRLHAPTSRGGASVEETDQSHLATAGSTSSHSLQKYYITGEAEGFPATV
Chain of Nuclear receptor subfamily 1 group I member 3 (Homo sapiens) (Q14994 whole entry, looked up, the tested form may be a part): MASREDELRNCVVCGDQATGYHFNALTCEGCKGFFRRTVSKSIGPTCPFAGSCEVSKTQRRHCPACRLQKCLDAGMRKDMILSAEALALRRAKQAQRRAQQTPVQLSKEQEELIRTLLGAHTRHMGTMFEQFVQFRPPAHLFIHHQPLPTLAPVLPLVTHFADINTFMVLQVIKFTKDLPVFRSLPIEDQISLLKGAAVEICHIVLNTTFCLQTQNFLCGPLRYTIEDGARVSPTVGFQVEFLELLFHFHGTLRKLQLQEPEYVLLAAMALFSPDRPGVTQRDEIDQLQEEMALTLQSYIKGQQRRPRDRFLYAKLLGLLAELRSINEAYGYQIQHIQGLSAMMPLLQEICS

O=c1ssc(Cl)c1Cl
active: [3] 52.6 µM | [6] 45.8 µM
inactive: [1] | [2] | [4] | [5]

CCOP(=S)(OCC)SCn1nnc2ccccc2c1=O
active: [3] 1.61 µM | [5] 3.08 µM
not listed: [9]
inactive: all other assays above

CCOP(=S)(S)OCC
not listed: [7] | [8]
inactive: all other assays above

O=P(Oc1ccccc1)(Oc1ccccc1)Oc1ccccc1
active: [3] 7.17 µM | [6] 49.4 µM
not listed: [7] | [9]
inactive: all other assays above

OCC(F)(F)OC(F)(F)C(F)(F)OC(F)(F)C(F)(F)OC(F)(F)F
active: [5] 6.04 µM and 4.34 µM
inactive: all other assays above

O=C(O)C(F)(OC(F)(F)C(F)(F)C(F)(F)F)C(F)(F)F (configuration not stated)
inactive: all assays above

CO/N=C(/C(=O)OC)c1ccccc1COc1ccccc1C
inactive: [1] | [2] | [4] | [9]
active: [3] 13 µM | [5] 2.6 µM | [6] 35.2 µM

CC(O)C(F)(F)C(F)(F)F (configuration not stated)
inactive: all assays above

CCOP(=S)(OCC)SCS(=O)(=O)CC
inactive: all assays above

ClC(Cl)=C(c1ccc(Cl)cc1)c1ccccc1Cl
active: [1] 177 µM | [5] 2.02 µM | [6] 100 µM
not listed: [7]
inactive: all other assays above

ClC(Cl)(Cl)c1ccccc1
active: [5] 45.2 µM
inactive: [1] | [2] | [3] | [4] | [6]

CCN(CC)C1CCCCC1
not listed: [8] | [9]
inactive: all other assays above
